The record followed here is PubChem BioAssay.

The nature of test [1]: rapamycin-like changes in RPL19A-GFP expression – cell-based, S. cerevisiae, multiplex flow cytometry, primary screen (AID 1862; in the data active means percent of DMSO control GFP below about 86%;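 further: lower values mimic rapamycin by blocking the RPL19A rise seen in DMSO cells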). Particulars: S. cerevisiae RPL19A-GFP strain, flow cytometry fluorescence, 3 h; at 10 µM; stronger effect = lower value.
The nature of test [2]: TOR pathway GLN3 branch reporter MEP2-GFP changes – S. cerevisiae, multiplex flow cytometry, primary screen (AID 1867;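 active means GFP response, as percent of the DMSO control, above the screen-wide mean plus 3 SD, about 139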;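 further: median GFP channel fluorescence of barcode-gated MEP2-GFP cells measured by flow cytometry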). Particulars: S. cerevisiae MEP2-GFP strain, 3 h, at 10 µM, stronger effect = higher value, 100% means same as DMSO wells.
Test [3] in a line: TOR pathway RTG branch CIT2 reporter changes – S. cerevisiae, GFP fusion, multiplex flow cytometry, primary screen (AID 1870;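 active means percent response above a set limit, the screen-wide mean plus 3 SD, cut at about 130% in these data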;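 further: barcoded CIT2-GFP strain pooled with four other GFP strains with rapamycin as positive control; median GFP fluorescence per well over plate mean of DMSO wells so 100% = DMSO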). Particulars: S. cerevisiae CIT2-GFP expression, 3 h, at 10 µM, stronger effect = higher value.
Test [4] is described as follows: TOR pathway LAP4-GFP level changes – S. cerevisiae, multiplex flow cytometry, primary screen (AID 1873;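 active means GFP signal, as percent of the solvent control, above the screen mean plus 3 SD, about 149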). The settings on record: S. cerevisiae LAP4-GFP expression, 3 h, at 10 µM, stronger effect = higher value.
The nature of test [5]: yeast AGP1-GFP level changes, GLN3 branch – cell-based, multiplex flow cytometry, S. cerevisiae, primary screen (AID 1887;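 active means GFP signal above the screen-wide mean plus 3 SD, that is over about 124.5% of the solvent control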;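 further: AGP1-GFP fusion strain of S. cerevisiae within a five-strain barcoded multiplex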). Particulars: 3 h, at 10 µM, stronger effect = higher value.
Test [6] in a line: reduced mouse 2C T cell binding to pMHC/ICAM-1 vesicles – MLPCN validation set, flow cytometry, LFA-1/ICAM-1 modulator project, pilot screen (AID 2523;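 active means response below a set limit, under 55% cells CD8-positive and vesicle-bound, and CD8 cells' 90th-percentile brightness under 279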;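 on vesicle binding response: mean PE anti-B7-1 fluorescence of CD8+ cells relative to row control; 100% = QL9-loaded vesicles with DMSO vehicle in the same plate row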). Particulars: 2C mouse CD8+ T cells, at 7 µM, stronger effect = lower value; double positive events: measured here: CD8+/vesicle+ event percentage.
The target of test [7] is Integrin beta-1 (Homo sapiens) + Integrin alpha-4 (Homo sapiens) (UniProt P13612+P05556). In words: alpha4beta1 integrin LIBS antibody binding reduction – U937 cells, HUTS-21 mAb, flow cytometry, validation set, VLA-4 allosteric modulator project, pilot screen (AID 2674;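 active means inhibition above 50%, about 3 SD of the validation set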;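 further: antibody binding induced by the VLA-4 ligand LDV present at three times its Kd; 0% = LDV ligand with antibody and no compound and 100% = antibody without LDV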). The settings on record: HUTS-21 LIBS mAb binding, at 6.7 µM, stronger effect = higher value, binding induced by LDV ligand.
Chain of Integrin beta-1 (Homo sapiens) + Integrin alpha-4 (Homo sapiens) (P05556 whole entry, looked up): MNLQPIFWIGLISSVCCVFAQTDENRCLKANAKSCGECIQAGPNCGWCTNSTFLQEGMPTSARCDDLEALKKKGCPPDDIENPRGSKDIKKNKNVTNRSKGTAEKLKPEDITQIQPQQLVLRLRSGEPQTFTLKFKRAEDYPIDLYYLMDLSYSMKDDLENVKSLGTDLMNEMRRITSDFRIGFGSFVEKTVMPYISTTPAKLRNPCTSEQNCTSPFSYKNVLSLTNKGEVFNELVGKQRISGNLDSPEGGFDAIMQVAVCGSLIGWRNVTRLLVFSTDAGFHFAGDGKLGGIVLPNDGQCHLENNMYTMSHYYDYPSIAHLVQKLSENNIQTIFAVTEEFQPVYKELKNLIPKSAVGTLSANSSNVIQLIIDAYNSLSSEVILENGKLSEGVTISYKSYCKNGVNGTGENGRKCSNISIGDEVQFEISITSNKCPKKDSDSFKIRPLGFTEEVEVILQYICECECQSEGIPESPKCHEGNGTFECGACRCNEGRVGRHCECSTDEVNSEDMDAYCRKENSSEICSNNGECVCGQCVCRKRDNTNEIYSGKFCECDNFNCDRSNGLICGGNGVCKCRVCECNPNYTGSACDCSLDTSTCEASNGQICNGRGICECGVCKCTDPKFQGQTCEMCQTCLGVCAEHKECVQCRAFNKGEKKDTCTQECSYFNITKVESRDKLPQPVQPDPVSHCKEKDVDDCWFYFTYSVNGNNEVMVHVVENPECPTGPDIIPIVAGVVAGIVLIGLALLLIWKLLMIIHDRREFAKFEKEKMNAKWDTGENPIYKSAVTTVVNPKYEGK
Chain of Integrin beta-1 (Homo sapiens) + Integrin alpha-4 (Homo sapiens) (P13612 whole entry, looked up): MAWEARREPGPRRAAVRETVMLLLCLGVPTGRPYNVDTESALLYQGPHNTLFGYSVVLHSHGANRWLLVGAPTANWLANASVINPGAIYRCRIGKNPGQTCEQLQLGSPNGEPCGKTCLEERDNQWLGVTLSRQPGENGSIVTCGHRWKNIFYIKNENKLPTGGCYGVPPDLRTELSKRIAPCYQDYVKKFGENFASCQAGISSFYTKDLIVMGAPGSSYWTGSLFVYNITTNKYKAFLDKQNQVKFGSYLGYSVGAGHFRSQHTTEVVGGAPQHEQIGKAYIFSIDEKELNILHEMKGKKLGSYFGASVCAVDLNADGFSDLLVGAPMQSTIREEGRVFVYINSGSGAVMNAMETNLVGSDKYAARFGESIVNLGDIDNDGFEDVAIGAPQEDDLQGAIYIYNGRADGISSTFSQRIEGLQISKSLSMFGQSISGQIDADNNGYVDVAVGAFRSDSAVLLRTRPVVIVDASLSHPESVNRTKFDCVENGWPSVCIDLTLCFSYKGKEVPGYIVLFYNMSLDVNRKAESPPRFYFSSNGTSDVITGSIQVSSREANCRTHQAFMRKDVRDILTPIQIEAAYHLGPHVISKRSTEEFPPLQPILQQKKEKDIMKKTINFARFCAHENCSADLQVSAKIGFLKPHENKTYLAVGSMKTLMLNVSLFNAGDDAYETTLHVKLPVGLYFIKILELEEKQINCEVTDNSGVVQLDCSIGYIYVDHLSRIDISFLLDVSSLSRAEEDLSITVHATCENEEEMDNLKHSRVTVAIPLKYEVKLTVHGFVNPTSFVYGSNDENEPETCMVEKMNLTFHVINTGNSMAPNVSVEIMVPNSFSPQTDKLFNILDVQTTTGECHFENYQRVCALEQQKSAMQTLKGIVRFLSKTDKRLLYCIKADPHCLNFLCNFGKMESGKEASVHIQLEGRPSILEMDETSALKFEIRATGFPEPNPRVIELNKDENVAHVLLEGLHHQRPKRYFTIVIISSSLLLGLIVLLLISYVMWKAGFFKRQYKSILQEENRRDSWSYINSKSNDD

The nature of test [8]: calorie-restriction mimetic ROS inhibitors, yeast – validation compound set, pilot screen (AID 2706;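 active means superoxide response below 65% of plate, a cut near 3 SD across the whole screen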;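 further: yeast exposed to compound for one week at 30 degrees C before staining; 100% = mean of all compound wells on the same plate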). Particulars: S. cerevisiae aging, superoxide DHE fluorescence; at 10 µM; stronger effect = lower value.
Test [9] deals with Beta-adrenergic receptor kinase 1 (Homo sapiens) (UniProt P25098). The experiment in a line: GRK2 binders displacing RNA aptamer, biochemical, validation, human GRK2, bead flow cytometry (AID 488806;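 active means aptamer binding inhibition above 30%, about 3 SD of noise from non-fluorescent compounds; inactive means inhibition at or below 30%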). Particulars: bead-bound GRK2, FAM-aptamer displacement, at 10 µM, stronger effect = higher value.
Chain of Beta-adrenergic receptor kinase 1 (Homo sapiens) (P25098 whole entry, looked up): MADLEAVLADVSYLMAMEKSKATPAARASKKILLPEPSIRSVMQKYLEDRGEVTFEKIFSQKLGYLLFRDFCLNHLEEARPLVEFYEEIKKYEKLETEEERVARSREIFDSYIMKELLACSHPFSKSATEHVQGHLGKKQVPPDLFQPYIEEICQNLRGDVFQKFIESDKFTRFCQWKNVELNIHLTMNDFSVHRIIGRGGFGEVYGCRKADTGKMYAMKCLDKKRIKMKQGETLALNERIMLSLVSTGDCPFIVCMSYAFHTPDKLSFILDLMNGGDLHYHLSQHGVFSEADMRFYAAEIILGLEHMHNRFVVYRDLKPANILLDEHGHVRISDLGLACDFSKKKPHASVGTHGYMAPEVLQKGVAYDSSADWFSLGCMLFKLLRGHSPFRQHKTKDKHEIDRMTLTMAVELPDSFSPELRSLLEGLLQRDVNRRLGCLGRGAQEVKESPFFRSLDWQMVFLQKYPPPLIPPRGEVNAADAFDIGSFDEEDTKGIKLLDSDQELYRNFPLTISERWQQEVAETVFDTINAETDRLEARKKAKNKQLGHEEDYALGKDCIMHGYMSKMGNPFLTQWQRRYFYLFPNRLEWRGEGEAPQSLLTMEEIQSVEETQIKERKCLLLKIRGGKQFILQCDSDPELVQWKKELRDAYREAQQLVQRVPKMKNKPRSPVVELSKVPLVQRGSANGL
Test [10] concerns the target Beta-2 adrenergic receptor (Homo sapiens) (UniProt P07550). In words: agonist-induced loss of surface beta2AR – cell-based, FAP fluorogen, flow cytometry, validation set, pilot screen (AID 504459;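 active means percent response above 42, roughly 3 SD of non-fluorescent test compounds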;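 further: agonist-driven loss of surface beta2AR via internalization measured by FAP dye flow cytometry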). Particulars: Am2.2-beta2AR cells, at 10 µM, stronger effect = higher value.
For test [11], the target named is AP-2 complex subunit beta (Homo sapiens) (UniProt P63010). The experiment in a line: beta-arrestin/AP2 interaction blockers – biochemical, validation set, GST-AP2 beads, flow cytometry, pilot screen (AID 504541;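 active means inhibition above 54%, about 3 SD of non-fluorescent compounds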;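 further: AP2 carries R879A mutation and is captured from E. coli lysate; bead-bound FITC arrestin peptide fluorescence measuring arrestin peptide binding to AP2; 0% = DMSO wells and 100% = excess unlabeled arrestin peptide control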). The settings on record: FITC arrestin peptide, at 10 µM, stronger effect = higher value, AP2 beta2 appendage fragment, R879A mutant.
Chain of AP-2 complex subunit beta (Homo sapiens) (P63010 whole entry, looked up, the tested form may be a part, one chain of several): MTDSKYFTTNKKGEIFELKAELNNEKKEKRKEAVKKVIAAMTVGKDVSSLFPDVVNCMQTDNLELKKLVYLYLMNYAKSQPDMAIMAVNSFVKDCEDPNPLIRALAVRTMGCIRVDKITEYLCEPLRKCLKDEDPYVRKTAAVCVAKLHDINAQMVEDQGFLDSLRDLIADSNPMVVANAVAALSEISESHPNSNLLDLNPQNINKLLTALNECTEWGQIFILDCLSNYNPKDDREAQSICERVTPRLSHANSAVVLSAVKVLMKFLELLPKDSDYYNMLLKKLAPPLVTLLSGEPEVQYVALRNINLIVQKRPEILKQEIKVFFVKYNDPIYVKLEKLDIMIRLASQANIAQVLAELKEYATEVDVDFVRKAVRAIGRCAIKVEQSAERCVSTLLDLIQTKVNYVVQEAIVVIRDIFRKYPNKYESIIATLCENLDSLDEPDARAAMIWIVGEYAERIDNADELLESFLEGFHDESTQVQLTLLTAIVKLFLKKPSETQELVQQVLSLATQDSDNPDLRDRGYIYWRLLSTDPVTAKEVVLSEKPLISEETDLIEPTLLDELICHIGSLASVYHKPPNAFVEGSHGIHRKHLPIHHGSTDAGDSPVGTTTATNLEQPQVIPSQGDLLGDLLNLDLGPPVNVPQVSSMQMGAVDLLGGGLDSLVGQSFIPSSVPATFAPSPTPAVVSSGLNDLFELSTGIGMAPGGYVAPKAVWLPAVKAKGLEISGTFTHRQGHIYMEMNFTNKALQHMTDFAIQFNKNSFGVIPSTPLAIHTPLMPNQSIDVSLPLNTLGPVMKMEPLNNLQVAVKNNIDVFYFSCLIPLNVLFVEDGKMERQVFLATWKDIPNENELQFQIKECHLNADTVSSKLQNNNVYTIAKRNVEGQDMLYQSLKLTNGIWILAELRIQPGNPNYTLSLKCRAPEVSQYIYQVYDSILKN
Test [12] in a line: cytosolic pH regulators acting via V-ATPase – S. cerevisiae, pHLuorin, HTS validation (AID 504600; in the data active means response above about 15%;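 further: plate controls were DMSO for no effect and reference compound for full effect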). The settings on record: V-ATPase proton transport, at 10 µM, stronger effect = higher value.
Test [13] has as its system anti-desmoglein-3 scFv antibody binding to human DSG3. The experiment in a line: blockers of pathogenic pemphigus antibody–desmoglein-3 binding – biochemical, validation compound set, bead-based, flow cytometry, pilot screen (AID 588368;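 active means binding below the plate cutoff, the plate median minus 3 SD, with a reading above zero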;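 further: signal is the median channel fluorescence of bead-bound GFP antibody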). The settings on record: Protein G beads, DSG3-Fc, scFv-GFP binding, at 10 µM, stronger effect = lower value.
The nature of test [14]: Nile Red efflux blockade in pump-expressing yeast – validation compound set, multiplex, phenotypic, pilot screen (AID 588506).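 Further: Nile Red retained in cells so higher fluorescence means more efflux inhibition; 0 = negative control wells and 1 = enniatin B 25 µM full block.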 Particulars: S. cerevisiae pump-expressing triplex, Nile Red efflux flow cytometry; at 10 µM; stronger effect = higher value; the pumps come from Candida albicans.
The target of test [15] is ATP-binding cassette sub-family B member 6 (Homo sapiens) (UniProt Q9NP58). In words: blockers of ABCB6-driven porphyrin uptake – K562-ABCB6 cells, flow cytometry, validation set, pilot screen (AID 588550;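 active means inhibition above the screen-wide mean plus 3 SD, about 51%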;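 further: 0% = DMSO wells and 100% = benzethonium chloride 70 µM positive control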). Particulars: K562-ABCB6 porphyrin accumulation, 1 h, at 10 µM, stronger effect = higher value.
Chain of ATP-binding cassette sub-family B member 6 (Homo sapiens) (Q9NP58 whole entry, looked up): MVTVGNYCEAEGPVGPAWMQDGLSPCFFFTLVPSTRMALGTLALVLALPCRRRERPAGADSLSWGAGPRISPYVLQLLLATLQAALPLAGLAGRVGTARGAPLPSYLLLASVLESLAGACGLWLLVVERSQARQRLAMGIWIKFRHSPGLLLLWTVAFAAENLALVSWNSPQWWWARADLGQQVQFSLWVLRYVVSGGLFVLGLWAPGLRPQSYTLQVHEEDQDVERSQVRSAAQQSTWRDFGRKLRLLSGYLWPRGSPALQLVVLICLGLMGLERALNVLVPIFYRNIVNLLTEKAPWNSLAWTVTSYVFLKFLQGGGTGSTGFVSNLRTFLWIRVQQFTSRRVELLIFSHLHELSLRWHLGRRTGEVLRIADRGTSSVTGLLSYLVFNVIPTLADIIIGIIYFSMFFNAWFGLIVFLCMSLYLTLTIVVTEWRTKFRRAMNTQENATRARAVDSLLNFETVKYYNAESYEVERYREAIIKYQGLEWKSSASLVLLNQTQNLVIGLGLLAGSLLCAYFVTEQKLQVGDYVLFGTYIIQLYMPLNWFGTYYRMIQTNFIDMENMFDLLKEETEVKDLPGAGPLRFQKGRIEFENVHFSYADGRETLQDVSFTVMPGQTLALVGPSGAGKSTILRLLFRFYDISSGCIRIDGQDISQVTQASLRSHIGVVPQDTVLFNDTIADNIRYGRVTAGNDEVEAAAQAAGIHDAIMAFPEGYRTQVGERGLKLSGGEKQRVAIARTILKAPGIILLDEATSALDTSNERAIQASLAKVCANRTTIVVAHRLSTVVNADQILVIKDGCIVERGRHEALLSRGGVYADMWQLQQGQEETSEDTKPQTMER
Test [16] can be described thus: AML differentiation inducers, ER-HoxA9 marrow cells – cell-based, GFP/MAC1 double positive, flow cytometry, validation set, primary screen (AID 588685;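 active means differentiation response of at least 50%, scaled between solvent and reference control, from cells with both markers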;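 further: compound exposure lasts four days before antibody staining and flow analysis; 0% = DMSO wells and 100% = 5 µM fulvestrant positive control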). The settings on record: stronger effect = higher value, normalized: vehicle 0, fulvestrant 100.

Each structure is given as a SMILES string. Records with an inconclusive call do not appear. Active and inactive are the calls of the source.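 How the source made its calls, unless noted: active means efflux inhibition above 0.42, the validation set average plus 4 SD; inconclusive means no clear call, values can overlap the other calls; inactive means the rest.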

Chain of Beta-2 adrenergic receptor (Homo sapiens) (P07550 whole entry, looked up): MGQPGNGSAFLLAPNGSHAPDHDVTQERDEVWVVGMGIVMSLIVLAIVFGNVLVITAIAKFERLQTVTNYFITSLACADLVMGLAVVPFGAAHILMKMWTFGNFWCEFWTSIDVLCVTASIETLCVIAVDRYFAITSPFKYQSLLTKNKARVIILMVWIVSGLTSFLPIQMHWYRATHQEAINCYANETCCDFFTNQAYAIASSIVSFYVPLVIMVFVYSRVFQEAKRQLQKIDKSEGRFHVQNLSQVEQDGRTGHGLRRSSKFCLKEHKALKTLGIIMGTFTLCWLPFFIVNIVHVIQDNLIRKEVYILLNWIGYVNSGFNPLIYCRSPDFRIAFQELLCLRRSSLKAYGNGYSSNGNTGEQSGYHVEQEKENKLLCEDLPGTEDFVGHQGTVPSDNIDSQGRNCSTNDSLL

For `CCNC(=O)C(Cc1ccccc1)NC(=O)OCc1ccccc1` (stereo not given), the percent of DMSO control GFP in test [1] was 101% (inactive). The GFP response vs DMSO is 103% (inactive) in test [2] and 117% (inactive) in [4]. Moreover, the percent response of DMSO control in test [3] is 99.6% (inactive). Besides, the GFP response, % of DMSO in test [5] was 106% (inactive). Moreover, the double positive events in test [6] was 62.5%. Besides, in [6], the vesicle binding response was 367% (inactive). Besides, the inhibition in test [7] is 19.3% (inactive); in test [11], 1.34% (inactive); in [15] it was 6% (inactive). Besides, the superoxide response (% of plate) in [8] is 112% (inactive). Further, in [9], the aptamer binding inhibition was 2% (inactive). Besides, the response in [10] is -19.9% (inactive); in test [12] it was 0.55% (inactive). Also, in test [13], the binding (% of control) is 108% (inactive). Moreover, in [14], the efflux inhibition (fraction of control) is 0 (inactive). Also, the differentiation response in [16] is -12.9% (inactive).
With `O=C(O)c1cnccn1`, the percent of DMSO control GFP in test [1] was 103% (inactive). Further, the GFP response vs DMSO was 94.7% (inactive) in [2] and 108% (inactive) in test [4]. Also, the percent response of DMSO control in test [3] is 93.8% (inactive). Also, in [5], the GFP response, % of DMSO is 106% (inactive). The molecule also gave a double positive events in [6] of 65%. Besides, the vesicle binding response in test [6] was 160% (inactive). The inhibition in [7] was 21% (inactive); in test [11], -5% (inactive); in [15] it was 6% (inactive). For the same molecule, the superoxide response (% of plate) in test [8] is 102% (inactive). Besides, in test [9], the aptamer binding inhibition is 4% (inactive). Moreover, the response is -18.2% (inactive) in test [10] and 2.35% (inactive) in test [12]. The binding (% of control) in [13] was 104% (inactive). Besides, the efflux inhibition (fraction of control) in test [14] was -0.21 (inactive). Besides, in test [16], the differentiation response was -4.99% (inactive).
On to `CN(C)CC/C=C1\c2ccccc2Sc2ccc(Cl)cc21`, for which, in test [1], the percent of DMSO control GFP is 104% (inactive). The GFP response vs DMSO in [2] is 110% (inactive); in test [4], 106% (inactive). Besides, the percent response of DMSO control in test [3] is 103% (inactive). In test [5], the GFP response, % of DMSO was 106% (inactive). In test [6], this molecule gave a double positive events of 64.5%. Further, the vesicle binding response in test [6] was 157% (inactive). The inhibition is 9.63% (inactive) in test [7], 54.9% (active) in [11] and 9% (inactive) in test [15]. Moreover, in test [8], the superoxide response (% of plate) was 88.7% (inactive). Further, in [9], the aptamer binding inhibition was -5% (inactive). Further, the response is 19.9% (inactive) in [10] and -15.9% (inactive) in test [12]. The binding (% of control) in [13] was 106% (inactive). Also, the efflux inhibition (fraction of control) in test [14] was 0.08 (inactive). Besides, the differentiation response in [16] is -17.7% (inactive).
For the molecule `C[C@]12CC[C@@H]3c4ccc(O)cc4CC[C@H]3[C@@H]1C[C@@H](O)[C@@H]2O[C@@H]1O[C@H](C(=O)O)[C@@H](O)[C@H](O)[C@H]1O`, in test [1], the percent of DMSO control GFP is 90.6% (inactive). Also, the GFP response vs DMSO in test [2] is 113% (inactive); in test [4] it was 77% (inactive). Also, the percent response of DMSO control in [3] is 108% (inactive). Moreover, the GFP response, % of DMSO in test [5] is 104% (inactive). The molecule further showed a double positive events in [6] of 61.7%. The vesicle binding response in [6] is 249% (inactive). Also, the inhibition in [7] was -10% (inactive); in test [11], -6.28% (inactive); in test [15] it was 8% (inactive). In addition, the superoxide response (% of plate) in [8] was 109% (inactive). Further, the aptamer binding inhibition in [9] is 4% (inactive). Besides, the figures for the response in test [10] and in test [12] were -7.17% (inactive) and -6.58% (inactive), respectively. Also, the binding (% of control) in test [13] is 105% (inactive). Further, the efflux inhibition (fraction of control) in test [14] is 0.12 (inactive). In addition, the differentiation response in test [16] was -4.91% (inactive).
Regarding `CC(=O)N[C@@H](CS)C(=O)O`, in [1], the percent of DMSO control GFP was 101% (inactive). Also, the GFP response vs DMSO in [2] was 111% (inactive); in test [4] it was 131% (inactive). In test [3], the percent response of DMSO control is 95.8% (inactive). For the same molecule, in [5], the GFP response, % of DMSO was 101% (inactive). The double positive events in test [6] turned out to be 64.2%. Also, in [6], the vesicle binding response was 159% (inactive). Further, the results for the inhibition in test [7], in test [11] and in test [15] were -3.16% (inactive), -18.7% (inactive) and 19% (inactive), respectively. Also, in [8], the superoxide response (% of plate) is 89.1% (inactive). Besides, the aptamer binding inhibition in [9] was 5% (inactive). In addition, the values for the response in test [10] and in test [12] were 7.69% (inactive) and 0.13% (inactive), respectively. For the same molecule, the binding (% of control) in test [13] was 104% (inactive). The efflux inhibition (fraction of control) in test [14] was -0.03 (inactive). Moreover, the differentiation response in test [16] was 7.2% (inactive).
